Measured values as given in the supplement of paper PMC10849652.
Of roughly 7,900 targets only a part is listed; those with a hit were picked by preference. About 0.6% of all pairs of compound and target were hits. Unmarked numbers belong to inactive results.

Assays:
Assay in all cases: log2 fold change, soluble protein after heating vs DMSO (PISA); higher = thermal stabilisation; K562 cells, 10 uM, 30 min; active = over 0.2 and 3.5 SD of the protein, either way, in both replicates (recomputed)
[1] = compound: Cc1ccc(NC(=O)c2ccc(CN3CC[C@H](N(C)C)C3)c(C(F)(F)F)c2)cc1Nc1nccc(-c2cncnc2)n1 [bafetinib]
Outline: (§1)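 Quantification of soluble protein used TMTpro 16plex LC-MS/MS, with channel sums equalised. Samples were the supernatant after 21,000xg for 90 min of pooled aliquots from K562 cells (2×10^6 cells/mL) treated with 10 μM compound for 30 min, heated for 3 min over 48°C-58°C, and extracted in PBS with 0.5% NP-40 at 4°C. Values, from duplicates, describe thermal stability against control samples on a log2 fold-change scale.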

[2] = compound: Cc1cccc(CC(=O)N2CCc3c2ccc(-c2cn(C)c4ncnc(N)c24)c3F)n1
Outline: as §1

[3] = compound: FC(F)(F)c1ccc(/C=C/c2nc(COc3ccc(CCCCn4ccnn4)cc3)co2)cc1 [mubritinib]
Outline: as §1

[4] = compound: NC(=O)Nc1cc(-c2cccc(F)c2)sc1C(=O)N[C@H]1CCCNC1
Outline: as §1

[5] = compound: NC1(c2ccc(-c3nc4ccn5c(=O)[nH]nc5c4cc3-c3ccccc3)cc2)CCC1
Outline: as §1

[6] = compound: Nc1ccccc1NC(=O)c1ccc(CNC(=O)OCc2cccnc2)cc1 [entinostat]
Outline: as §1

[7] = compound: O=C(CCCCCCC(=O)Nc1ccccc1)NO [vorinostat]
Outline: as §1

[8] = compound: O=C(O)c1ccc2c(c1)nc(Nc1cccc(Cl)c1)c1ccncc12 [silmitasertib]
Outline: as §1

[9] = compound: O=C1NC(=O)C(c2cnc3ccccn23)=C1c1cn2c3c(cc(F)cc13)CN(C(=O)N1CCCCC1)CC2
Outline: as §1

[10] = compound: Cc1nc(Nc2ncc(C(=O)Nc3c(C)cccc3Cl)s2)cc(N2CCN(CCO)CC2)n1 [dasatinib]
Outline: as §1

[11] = compound: Cn1cc(-c2ccc3c(c2)CCN3C(=O)Cc2cccc(C(F)(F)F)c2)c2c(N)ncnc21
Outline: as §1

[12] = compound: Cn1cc(-c2ccc3nnc(C(F)(F)c4ccc5ncccc5c4)n3n2)cn1
Outline: as §1

[13] = compound: Cn1cncc1[C@@](N)(c1ccc(Cl)cc1)c1ccc2c(c1)c(-c1cccc(Cl)c1)cc(=O)n2C [tipifarnib]
Outline: as §1

[14] = compound: NC(=O)c1cnc(N[C@@H]2CCCC[C@@H]2N)nc1Nc1cccc(-n2nccn2)c1
Outline: as §1

[15] = compound: NCC(=O)Nc1ccc(-n2nc(C(F)(F)F)cc2-c2ccc3c(ccc4ccccc43)c2)cc1
Outline: as §1

[16] = compound: O=C(CCCCCCNC(=O)c1cnc(N(c2ccccc2)c2ccccc2Cl)nc1)NO [citarinostat]
Outline: as §1

[17] = compound: c1cc(OCCN2CCCCC2)cc(-c2n[nH]c3ccc(-c4nnc[nH]4)cc23)c1
Outline: as §1

[18] = compound: Cc1cn(-c2cc(NC(=O)c3ccc(C)c(Nc4nccc(-c5cccnc5)n4)c3)cc(C(F)(F)F)c2)cn1 [nilotinib]
Outline: as §1

[19] = compound: Cc1nc(Nc2n[nH]c3c2CN(C(=O)N[C@H](CN(C)C)c2ccccc2)C3(C)C)c2sccc2n1
Outline: as §1

[20] = compound: Cc1ncc(-c2ccnc(Nc3ccc(S(C)(=O)=O)cc3)n2)n1C(C)C
Outline: as §1

UniProt Q5BJH2, sequence (Q5BJH2 whole entry, looked up): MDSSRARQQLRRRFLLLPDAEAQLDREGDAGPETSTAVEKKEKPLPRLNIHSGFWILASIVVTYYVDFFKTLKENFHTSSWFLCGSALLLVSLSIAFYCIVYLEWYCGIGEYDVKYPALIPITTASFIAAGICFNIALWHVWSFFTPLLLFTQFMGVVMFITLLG
UniProt Q9Y5K5, sequence (Q9Y5K5 whole entry, looked up): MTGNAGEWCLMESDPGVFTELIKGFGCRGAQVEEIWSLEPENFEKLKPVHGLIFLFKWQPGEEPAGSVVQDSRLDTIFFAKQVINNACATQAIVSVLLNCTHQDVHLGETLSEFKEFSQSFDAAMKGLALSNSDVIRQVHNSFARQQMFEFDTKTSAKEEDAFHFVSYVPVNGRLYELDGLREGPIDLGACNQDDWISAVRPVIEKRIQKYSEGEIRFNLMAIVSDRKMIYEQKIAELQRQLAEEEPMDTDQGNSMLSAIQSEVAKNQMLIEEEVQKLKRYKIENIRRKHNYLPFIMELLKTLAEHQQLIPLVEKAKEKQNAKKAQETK
UniProt Q6PID6, sequence (Q6PID6 whole entry, looked up): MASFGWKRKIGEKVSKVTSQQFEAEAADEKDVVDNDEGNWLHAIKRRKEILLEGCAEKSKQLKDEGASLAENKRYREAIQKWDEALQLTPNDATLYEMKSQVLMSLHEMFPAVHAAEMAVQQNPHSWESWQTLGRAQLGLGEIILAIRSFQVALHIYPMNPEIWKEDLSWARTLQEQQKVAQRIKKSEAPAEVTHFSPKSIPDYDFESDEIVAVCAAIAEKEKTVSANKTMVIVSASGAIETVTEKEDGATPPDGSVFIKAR
UniProt Q7Z3V4, sequence (Q7Z3V4 whole entry, looked up): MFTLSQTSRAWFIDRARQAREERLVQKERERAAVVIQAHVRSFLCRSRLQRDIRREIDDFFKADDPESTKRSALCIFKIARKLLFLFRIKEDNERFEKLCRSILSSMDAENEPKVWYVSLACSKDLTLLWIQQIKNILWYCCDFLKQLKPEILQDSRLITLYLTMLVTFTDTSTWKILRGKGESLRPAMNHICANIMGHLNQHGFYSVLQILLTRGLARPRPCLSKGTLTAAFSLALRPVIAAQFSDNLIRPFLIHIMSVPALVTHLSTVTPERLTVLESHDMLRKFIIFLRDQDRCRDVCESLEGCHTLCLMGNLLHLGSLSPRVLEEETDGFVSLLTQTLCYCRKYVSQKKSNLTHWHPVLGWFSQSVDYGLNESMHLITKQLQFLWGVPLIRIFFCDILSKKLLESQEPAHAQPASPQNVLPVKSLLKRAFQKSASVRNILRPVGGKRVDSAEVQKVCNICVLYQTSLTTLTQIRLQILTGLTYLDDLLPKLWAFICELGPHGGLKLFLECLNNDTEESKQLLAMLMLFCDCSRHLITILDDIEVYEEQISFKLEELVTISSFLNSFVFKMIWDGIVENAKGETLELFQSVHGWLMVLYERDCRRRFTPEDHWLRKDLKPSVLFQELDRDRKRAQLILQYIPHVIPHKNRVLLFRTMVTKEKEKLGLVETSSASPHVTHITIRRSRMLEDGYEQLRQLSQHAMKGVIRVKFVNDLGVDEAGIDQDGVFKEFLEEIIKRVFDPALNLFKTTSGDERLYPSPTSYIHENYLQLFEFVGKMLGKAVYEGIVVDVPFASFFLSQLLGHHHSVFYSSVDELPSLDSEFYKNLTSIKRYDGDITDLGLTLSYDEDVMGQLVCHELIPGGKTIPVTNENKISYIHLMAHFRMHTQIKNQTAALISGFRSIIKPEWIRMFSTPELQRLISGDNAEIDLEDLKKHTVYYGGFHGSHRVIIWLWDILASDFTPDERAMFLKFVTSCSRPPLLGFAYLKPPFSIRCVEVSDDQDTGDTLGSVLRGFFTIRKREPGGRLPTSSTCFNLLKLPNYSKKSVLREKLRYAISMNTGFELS
UniProt O00124, sequence (O00124 whole entry, looked up): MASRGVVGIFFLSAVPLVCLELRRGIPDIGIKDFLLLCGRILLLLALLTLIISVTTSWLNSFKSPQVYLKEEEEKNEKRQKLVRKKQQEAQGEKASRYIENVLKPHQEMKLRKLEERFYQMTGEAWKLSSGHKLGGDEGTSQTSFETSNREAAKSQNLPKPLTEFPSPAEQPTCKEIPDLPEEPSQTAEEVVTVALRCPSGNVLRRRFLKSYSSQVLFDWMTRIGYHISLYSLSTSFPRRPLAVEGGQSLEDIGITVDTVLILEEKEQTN
UniProt Q96ET8, sequence (Q96ET8 whole entry, looked up): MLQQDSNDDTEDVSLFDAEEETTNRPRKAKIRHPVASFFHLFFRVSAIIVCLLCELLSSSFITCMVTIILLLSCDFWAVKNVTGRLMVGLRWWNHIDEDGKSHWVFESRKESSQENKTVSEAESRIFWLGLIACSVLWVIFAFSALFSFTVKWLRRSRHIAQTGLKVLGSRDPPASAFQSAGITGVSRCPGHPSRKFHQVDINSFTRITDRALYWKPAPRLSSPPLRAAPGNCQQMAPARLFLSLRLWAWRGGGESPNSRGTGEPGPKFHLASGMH
UniProt Q9HCS7, sequence (Q9HCS7 whole entry, looked up): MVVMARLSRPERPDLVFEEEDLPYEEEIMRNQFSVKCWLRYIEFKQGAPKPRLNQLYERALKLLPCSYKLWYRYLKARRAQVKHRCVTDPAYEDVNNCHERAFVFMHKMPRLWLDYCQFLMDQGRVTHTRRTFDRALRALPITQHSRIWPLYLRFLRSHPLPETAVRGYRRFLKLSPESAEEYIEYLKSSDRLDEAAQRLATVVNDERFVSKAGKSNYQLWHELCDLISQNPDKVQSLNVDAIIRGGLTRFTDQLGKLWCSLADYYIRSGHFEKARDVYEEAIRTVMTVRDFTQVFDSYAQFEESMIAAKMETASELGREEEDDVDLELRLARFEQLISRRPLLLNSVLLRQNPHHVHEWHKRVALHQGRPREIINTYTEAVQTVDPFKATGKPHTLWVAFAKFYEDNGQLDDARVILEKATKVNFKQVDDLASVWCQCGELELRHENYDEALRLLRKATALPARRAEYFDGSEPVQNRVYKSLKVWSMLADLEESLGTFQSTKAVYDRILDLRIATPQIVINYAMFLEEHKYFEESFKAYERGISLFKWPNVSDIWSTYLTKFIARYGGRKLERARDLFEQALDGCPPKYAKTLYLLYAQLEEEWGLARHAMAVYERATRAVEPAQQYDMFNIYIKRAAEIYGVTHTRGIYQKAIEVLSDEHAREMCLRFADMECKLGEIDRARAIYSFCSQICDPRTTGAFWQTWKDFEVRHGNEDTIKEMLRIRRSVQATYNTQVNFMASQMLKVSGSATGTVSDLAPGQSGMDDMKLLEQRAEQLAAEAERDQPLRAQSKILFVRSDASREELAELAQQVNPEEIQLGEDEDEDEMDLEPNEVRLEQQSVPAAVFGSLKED
UniProt O60784, sequence (O60784 whole entry, looked up): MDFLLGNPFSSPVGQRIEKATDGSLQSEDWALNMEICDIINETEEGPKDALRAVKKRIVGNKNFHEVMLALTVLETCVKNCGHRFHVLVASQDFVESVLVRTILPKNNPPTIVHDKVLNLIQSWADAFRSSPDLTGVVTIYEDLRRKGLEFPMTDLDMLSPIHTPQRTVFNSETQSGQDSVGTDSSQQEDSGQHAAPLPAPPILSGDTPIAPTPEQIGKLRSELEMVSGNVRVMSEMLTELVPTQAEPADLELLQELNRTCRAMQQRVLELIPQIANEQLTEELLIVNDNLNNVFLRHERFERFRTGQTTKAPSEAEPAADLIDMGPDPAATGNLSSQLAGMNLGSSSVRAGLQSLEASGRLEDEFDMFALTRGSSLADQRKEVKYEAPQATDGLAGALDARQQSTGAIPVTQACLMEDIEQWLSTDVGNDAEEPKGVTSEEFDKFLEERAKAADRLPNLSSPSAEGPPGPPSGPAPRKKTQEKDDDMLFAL
UniProt Q15906, sequence (Q15906 whole entry, looked up): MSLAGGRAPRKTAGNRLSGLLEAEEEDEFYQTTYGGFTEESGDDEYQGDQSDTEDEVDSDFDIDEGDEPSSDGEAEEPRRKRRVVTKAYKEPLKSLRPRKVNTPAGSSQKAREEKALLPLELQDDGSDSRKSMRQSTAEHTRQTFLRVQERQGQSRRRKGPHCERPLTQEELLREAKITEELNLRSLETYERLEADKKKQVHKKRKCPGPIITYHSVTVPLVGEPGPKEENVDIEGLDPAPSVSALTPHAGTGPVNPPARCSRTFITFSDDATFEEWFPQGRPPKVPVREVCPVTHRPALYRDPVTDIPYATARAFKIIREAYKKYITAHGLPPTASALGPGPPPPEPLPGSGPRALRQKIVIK
UniProt Q9BZM6, sequence (Q9BZM6 whole entry, looked up): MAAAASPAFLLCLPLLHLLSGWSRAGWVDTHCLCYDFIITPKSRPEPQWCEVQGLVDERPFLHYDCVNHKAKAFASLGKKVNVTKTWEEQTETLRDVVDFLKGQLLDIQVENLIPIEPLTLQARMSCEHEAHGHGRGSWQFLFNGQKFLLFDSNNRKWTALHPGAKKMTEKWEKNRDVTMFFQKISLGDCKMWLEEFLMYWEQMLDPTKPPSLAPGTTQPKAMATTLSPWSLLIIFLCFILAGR
UniProt Q9NQZ2, sequence (Q9NQZ2 whole entry, looked up): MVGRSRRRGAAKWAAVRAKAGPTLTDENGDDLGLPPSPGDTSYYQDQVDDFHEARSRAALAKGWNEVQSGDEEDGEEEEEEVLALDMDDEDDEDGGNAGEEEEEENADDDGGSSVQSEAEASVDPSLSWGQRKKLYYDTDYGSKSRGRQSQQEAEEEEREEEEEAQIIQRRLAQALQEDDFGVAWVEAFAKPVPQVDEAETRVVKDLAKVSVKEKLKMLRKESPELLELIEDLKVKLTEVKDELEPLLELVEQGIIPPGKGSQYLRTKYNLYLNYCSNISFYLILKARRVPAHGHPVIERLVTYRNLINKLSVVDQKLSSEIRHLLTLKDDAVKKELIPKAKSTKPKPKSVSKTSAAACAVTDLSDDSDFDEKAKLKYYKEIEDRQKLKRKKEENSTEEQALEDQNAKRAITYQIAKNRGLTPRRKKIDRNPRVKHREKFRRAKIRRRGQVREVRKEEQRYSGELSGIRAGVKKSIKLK
UniProt P61960, sequence (P61960 whole entry, looked up): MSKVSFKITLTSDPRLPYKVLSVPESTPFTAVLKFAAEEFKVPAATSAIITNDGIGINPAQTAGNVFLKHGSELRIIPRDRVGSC

| Target | log2 fold change [1] | log2 fold change [2] | log2 fold change [3] | log2 fold change [4] | log2 fold change [5] | log2 fold change [6] | log2 fold change [7] | log2 fold change [8] | log2 fold change [9] | log2 fold change [10] | log2 fold change [11] | log2 fold change [12] | log2 fold change [13] | log2 fold change [14] | log2 fold change [15] | log2 fold change [16] | log2 fold change [17] | log2 fold change [18] | log2 fold change [19] | log2 fold change [20] |
| --- | --- | --- | --- | --- | --- | --- | --- | --- | --- | --- | --- | --- | --- | --- | --- | --- | --- | --- | --- | --- |
| TOM1 (UniProt O60784) | -0.288 | -0.105 | -0.222 | 0.044 | -0.176 | 0.062 | 0.048 | 0.017 | -0.077 | – | – | – | – | – | – | – | – | – | – | – |
| TTC33 (UniProt Q6PID6) | 0.049 | 0.181 | 0.113 | -0.1 | -0.197 | -0.123 | -0.072 | 0.151 | -0.08 | 0.043 | -0.084 | -0.069 | -0.03 | -0.158 | -0.133 | -0.038 | 0.003 | – | – | – |
| WARS1 (UniProt G3V277) | -0.008 | -0.116 | 0 | 0.029 | -0.131 | 0.025 | -0.047 | 0.001 | – | – | – | – | – | -0.52 | -0.302 | – | – | -0.065 | 0.039 | -0.034 |
| WARS1 (UniProt G3V5U1) | -0.569 | – | -0.161 | -0.609 | -0.142 | -0.218 | – | 0.297 | -0.761 | – | – | – | – | – | – | -0.608 | -0.083 | – | – | – |
| U2AF1L5 (UniProt P0DN76) | 0.047 | – | 0.173 | – | 0.07 | – | – | -0.024 | – | -0.017 | – | – | – | 0.047 | -0.295 | -0.28 | -0.146 | 0.025 | -0.669 | -0.108 |
| WDR75 (UniProt Q8IWA0) | 0.019 | – | -0.329 | – | 0.173 | – | – | 0.086 | 0.17 | 0.085 | -0.252 | -0.045 | -0.021 | -0.004 | -0.125 | – | – | -0.214 | 0.041 | 0.109 |
| TMEM128 (UniProt Q5BJH2) | -0.065 | – | – | -0.059 | – | -0.036 | – | – | -0.037 | -0.01 | 0.061 | -0.021 | 0.066 | -0.167 | -0.092 | -0.131 | -0.07 | -0.008 | 0.003 | -0.031 |
| TOM1L2 (UniProt Q6ZVM7) | – | – | – | 0.089 | – | 0.036 | – | – | -0.043 | -0.091 | 0.028 | – | – | -0.136 | -0.098 | – | – | -0.047 | -0.127 | -0.125 |
| TXNRD1 isoform 7 (UniProt Q16881) | -0.124 | 0.001 | – | -0.083 | – | 0.065 | 0.21 | – | -0.227 | -0.052 | – | – | -0.051 | – | -0.214 | -0.171 | 0.171 | – | – | – |
| USP48 (UniProt Q86UV5) | 0.045 | – | 0.117 | -0.077 | -0.242 | 0.164 | – | 0.185 | – | – | – | – | – | – | – | -0.024 | 0.076 | -0.294 | -0.495 | -0.016 |
| UCHL5 isoform 3 (UniProt Q9Y5K5) | 0.151 | – | 0.049 | 0.037 | -0.277 | 0.098 | – | -0.002 | -0.054 | – | -0.052 | -0.064 | -0.085 | 0.156 | 0.05 | 0.113 | -0.028 | -0.104 | 0.076 | -0.08 |
| TRPT1 isoform 4 (UniProt Q86TN4) | – | – | 0.041 | 0.037 | 0 | 0.123 | – | 0.059 | – | – | – | -0.011 | – | 0.235 | – | 0.029 | -0.025 | – | – | – |
| UFM1 (UniProt P61960) | 0.045 | – | 0.087 | 0.045 | -0.073 | 0.004 | – | -0.033 | -0.083 | -0.012 | 0.008 | 0.007 | -0.061 | -0.135 | -0.056 | 0.056 | 0.015 | -0.011 | 0.025 | 0.026 |
| TUBA4A (UniProt C9JJQ8) | 0.116 | – | – | -0.035 | – | 0.093 | – | – | – | -0.082 | 0.012 | – | 0.047 | – | 0.053 | 0.039 | 0.206 | – | – | – |
| TVP23C (UniProt Q96ET8) | – | 0.033 | 0.04 | – | -0.023 | – | 0.045 | 0.132 | – | 0.056 | -0.116 | – | 0.041 | -0.021 | -0.003 | -0.297 | 0.081 | – | – | – |
| UBXN8 (UniProt O00124) | -0.112 | -0.086 | – | -0.139 | – | 0.046 | -0.055 | – | -0.05 | -0.056 | 0.017 | -0.439 | 0.048 | -0.103 | -0.344 | 0.037 | -0.143 | – | – | – |
| UBA52 (UniProt P62987) | 0.285 | -0.001 | -0.115 | 0.067 | 0.366 | 0 | 0.029 | 0.158 | 0.246 | – | -0.343 | -0.16 | 0.247 | 0.158 | 0.178 | -0.112 | -0.216 | – | – | – |
| UBE3B (UniProt Q7Z3V4) | -0.134 | – | – | 0.034 | – | -0.046 | – | – | -0.037 | -0.028 | -0.062 | 0.103 | -0.112 | -0.043 | – | – | – | 0.072 | 0.03 | 0.116 |
| TTC26 | -0.04 | – | – | – | – | – | – | – | – | – | – | 0.04 | – | – | 0.006 | – | – | – | – | – |
| XAB2 (UniProt Q9HCS7) | – | – | -0.151 | – | 0.011 | – | – | 0.038 | 0.298 | -0.092 | – | 0.125 | – | – | – | – | – | – | – | – |
| ULBP1 (UniProt Q9BZM6) | – | – | 0.004 | -0.045 | -0.227 | 0.099 | – | 0.013 | -0.188 | 0.083 | 0.068 | -0.11 | -0.097 | 0.026 | -0.039 | – | – | – | – | – |
| UTP3 (UniProt Q9NQZ2) | 0.689 (active) | -0.048 | -0.228 | 0.093 | 0.286 | -0.019 | -0.06 | 0.095 | 0.103 | 0.168 | -0.208 | -0.132 | 0.212 | 0.074 | 0.087 | -0.107 | -0.41 | – | – | – |
| VDAC1 (UniProt C9JI87) | -0.152 | – | 0.133 | -0.145 | -0.065 | -0.158 | – | 0.024 | -0.09 | 0.277 | -0.16 | 0.22 | 0.242 | -0.166 | – | -0.153 | 0.044 | -0.009 | -0.048 | -0.106 |
| VPS72 isoform 2 (UniProt Q15906) | -0.064 | – | 0.009 | 0.092 | -0.117 | -0.032 | – | 0.199 | -0.157 | 0.044 | -0.052 | 0.08 | 0.074 | -0.226 | 0.037 | 0.102 | -0.116 | 0.086 | 0.02 | -0.024 |
